# Reference: PubChem BioAssay AID504467 (National Center for Advancing Translational Sciences (NCATS), 2011)
# Hit rate of the full screen: of about 330,000 compounds, about 7,700 (2.3%) were called active. A call without a number means that no potency is given here. Roughly 26% stayed inconclusive and do not appear here. Calls come from the whole dose curve; as a rule, active = well fitted inhibition curve with a large enough effect; inconclusive = small, poorly fitted or top-dose-only effect, or effect the other way; inactive = flat fitted curve, though single readings scatter. The full list was thinned out, with actives kept by preference.
# Test: qHTS screen for small molecules that inhibit ELG1-dependent DNA repair in human embryonic kidney (HEK293T) cells expressing luciferase-tagged ELG1; note: nearly all actives have a fitted effect of over 55% in size
# Conditions: HEK293T ELG1-luciferase reporter, luminescence, 16 h, DNA damage induced by 5-fluorouridine; series mostly up to 46.1 µM
# Procedure, shortened: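 HEK293T cells expressing luciferase-tagged ELG1 (2,000/well) received 5-Fluorouridine plus compound or DMSO for 16 hr at 37 °C. Luciferase was read by ONE-Glo luminescence after 30 min at room temperature.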
# Potency is the fitted concentration of half-maximal effect.
row,SMILES,Potency
1,CCOC(=O)C1=C(c2ccc(OC)cc2)C(=O)c2ccccc2C1=O,2.91 µM (active)
2,Cc1ccnc(N2CCCC(C(=O)Nc3cc(F)ccc3C)C2)n1 (stereo not drawn),inactive
3,CCCCn1c(N)c(N(CC(C)C)C(=O)c2ccc(-n3c(C)ccc3C)cc2)c(=O)[nH]c1=O,inactive
4,O=C(N[C@H]1C/C=C\C(c2ccc(F)cc2)N(Cc2ccccc2)C(=O)C1)OCC1c2ccccc2-c2ccccc21 (stereo partly drawn),inactive
5,O=C(COC(=O)c1c2c(nc3ccccc13)/C(=C\c1cccs1)CCC2)Nc1ccccc1Cl,16.4 µM (active)
6,Cc1ccc(/C=N/NC(=O)c2cc3ccccc3cc2O)o1,inactive
7,CC1CN(C(=O)c2ccc([N+](=O)[O-])s2)CC(C)O1 (stereo not drawn),inactive
8,COc1ccc(C(=O)NC(=S)Nc2ccc(N3CCCC3)cc2)cc1OC,inactive
9,CCOc1ccc(-n2c(SCC(=O)Nc3cc(C(=O)O)ccc3Cl)nc3ccccc3c2=O)cc1,inactive
10,Cc1ccc(-n2c(SCC(=O)NCCC3=CCCCC3)nc3n[nH]c(C)c3c2=N)cc1Cl,inactive
11,C=CCn1c(SCC(=O)NC)nnc1C12CC3CC(CC(C3)C1)C2,inactive
12,CCN(CC(=O)Nc1ccc(OC)cc1)C(=O)c1ccc(Cl)c(S(=O)(=O)N2CCCC2)c1,inactive
13,Cc1cccc(C)c1NC(=O)COC(=O)c1c(C)nn(-c2ccccc2)c1C,inactive
14,COc1cc(C2CC(=O)Oc3cc(OC)c(OC)c(OC)c32)cc(OC)c1OC (stereo not drawn),inactive
15,CCC1=Nc2cc(C(=O)NCCN3CCCC3)ccc2Sc2ccc(C)cc21,inactive
16,COC(=O)c1noc(C)c1-c1ccnn1C(=O)c1ccc(Cl)cc1,inactive
17,O=C(Nc1cccc2ccccc12)N1CCN(Cc2ccc3c(c2)OCO3)CC1,inactive
18,O=C(N/N=C/c1ccc(O)c2ccccc12)c1cccnc1,inactive
19,COc1ccc(NC(=O)C(C)N2c3cccc4cccc(c34)S2(=O)=O)c(OC)c1 (stereo not drawn),inactive
20,Cc1ccc(/C=C2/SC(=S)N(CCC(=O)NCCCN3CCOCC3)C2=O)cc1,inactive
21,Cc1ccc(S(=O)(=O)N2CCC(C(=O)OCC(=O)N(C)c3ccccc3)CC2)cc1C,inactive
22,O=C(Nc1ccccc1N1CCCC1)c1ccc(F)c(S(=O)(=O)N2CCOCC2)c1,inactive
23,O=C(CN1CCN(c2cccc(Cl)c2)CC1)Nc1ccc(S(=O)(=O)N2CCOCC2)cc1,18.3 µM (active)
24,CCN(c1ccccc1)S(=O)(=O)c1cccc(C(=O)O)c1,inactive
25,COc1ccc(CNC(=O)C[C@H]2C[C@H](C(=O)N3CCOCC3)[C@@]3(C)c4[nH]c5cc(CCC(=O)N(C)C)ccc5c4CCN3C2=O)cc1OC,inactive

row,SMILES,Potency
1,COC(=O)c1c(NC(=O)COC(=O)[C@@H](NS(=O)(=O)c2ccccc2)C(C)C)sc2c1CCC2,25.9 µM (active)
2,COc1ccc(C)cc1NC(=O)C(OC(=O)c1cccc(S(=O)(=O)N(C)c2ccccc2)c1)c1ccccc1 (stereo not drawn),inactive
3,CCN(c1ccccc1)S(=O)(=O)c1cccc(C(=O)NCc2ccccc2CN2CCOCC2)c1,11.6 µM (active)
4,O=C(/C=C\c1cn(-c2ccccc2)nc1-c1cccs1)N1CCOCC1,16.4 µM (active)
5,CC(C)(CNC(=O)c1ccc(Cl)c(S(=O)(=O)N2CCc3ccccc3C2)c1)N1CCOCC1,1.83 µM (active)
6,CN(CC(=O)Nc1ccc(OC(F)(F)F)cc1)C(=O)C1CCC1,inactive
7,O=C(Nc1nc2ccc(S(=O)(=O)N3CCCC3)cc2s1)C1CCCO1 (stereo not drawn),inactive
8,O=C(c1cccc(F)c1)N1CCN(c2ccc([N+](=O)[O-])c(N3CCCCC3)c2)CC1,inactive
9,CCn1c(/C=C/c2ccc([N+](=O)[O-])o2)nc2ccccc2c1=O,16.4 µM (active)
10,Cc1cccc(NC(=O)c2ccc(S(=O)(=O)N(C)c3ccccc3)cc2)n1,23.1 µM (active)
11,COc1ccccc1-c1nn(Cc2ccccc2)cc1C(=O)N1CCN(c2ncccn2)CC1,inactive
12,COc1ccc(Cl)cc1NC(=O)COC(=O)c1ccc(Br)o1,inactive
13,CC(Oc1cc2oc(=O)c3c(c2cc1Cl)CCCC3)C(=O)NCc1ccncc1 (stereo not drawn),inactive
14,Cc1ccc(C)c(C(=O)COC(=O)Cn2[nH]c(=O)c3ccccc3c2=O)c1,inactive
15,COc1ccc(NC(=O)C(CC(C)C)NC(=O)C2CCC(C)CC2)cc1 (stereo not drawn),inactive
16,O=C(NC(=S)Nc1ccc(S(=O)(=O)N2CCOCC2)cc1)c1ccccc1[N+](=O)[O-],inactive
17,CCCN1CCn2c3c(c4cc(Br)ccc42)CCCC31 (stereo not drawn),inactive
18,C[C@H](CO)N1C[C@H](C)[C@@H](CN(C)S(=O)(=O)c2ccc(F)cc2)Oc2c(NC(=O)Nc3ccccc3)cccc2C1=O,inactive
19,Cc1c(Cl)c([N+](=O)[O-])nn1Cc1ccc(C(=O)N/N=C\c2cc(Cl)ccc2O)o1,5.17 µM (active)
20,CCc1nn(CCCC(=O)Nc2ccc(C)cc2C)c(=O)c2cc3occc3n12,inactive
21,Cc1cccc(-c2oc3ccc(-c4ccc5c(c4)OCO5)cc3c2C#Cc2cncn2C)c1,inactive
22,O=C(CCNC(=O)c1ccc(Br)cc1)NCC(c1ccco1)N1CCCCC1 (stereo not drawn),inactive
23,CCOC(=O)CN(Cc1ccc(OC)c(OC)c1)S(=O)(=O)c1ccc(OC)cc1,inactive
24,CCCc1cc(=S)n2c([nH]c3ccccc32)c1C#N,16.4 µM (active)
25,COc1ccc(CCN(C)C(=O)C2CCCN(Cc3ccc(OC)c(OC)c3)C2)cc1OC (stereo not drawn),inactive

row,SMILES,Potency
1,COCCOC(=O)C1=C(C)N=c2s/c(=C\c3cccs3)c(=O)n2C1c1cccs1 (stereo not drawn),14.6 µM (active)
2,CC(C)[C@H](NC(=O)N1c2ccccc2NC(=O)[C@@H]1C(C)C)C(=O)N[C@H](C(=O)O)c1ccccc1,inactive
3,CCc1[nH]nc(C(=O)N2CCCC(CO)(Cc3ccc(F)cc3F)C2)c1C (stereo not drawn),inactive
4,CCC(C(=O)NC1CCCC1)N(C(=O)Cn1nnc(-c2ccc(C)o2)n1)c1ccc(OC)c(OC)c1 (stereo not drawn),inactive
5,CCOc1ccccc1NC(=O)CCc1nnc2ccc(NCc3ccco3)nn12,inactive
6,O=C(CNC(=O)c1ccccc1Br)NCCSc1ccc(Br)cc1,inactive
7,c1ccc(-c2cc3c(NCC4COc5ccccc5O4)ncnc3s2)cc1 (stereo not drawn),20.6 µM (active)
8,O=C(Cc1ccc([N+](=O)[O-])cc1)Nc1ccc(C(=O)N2CCOCC2)cc1,inactive
9,Cc1cc(Br)ccc1NC(=O)c1sc2ncn(CC(=O)N3CCN(c4ccccn4)CC3)c(=O)c2c1C,inactive
10,CCCCCN(C(=O)CCC(=O)OCCOc1ccc(OC)cc1)c1c(N)n(CCCC)c(=O)[nH]c1=O,inactive
11,COc1ccc(CCNC(=O)C2CCCN(Cc3nc(-c4cccc(Cl)c4)oc3C)C2)cc1OC (stereo not drawn),10 µM (active)
12,COc1ccc(-n2c(C)cc(C(=O)CSc3nnc(-c4cccs4)o3)c2C)cc1,6.51 µM (active)
13,CCCCCCSc1ccc(-c2nc3ccc(Cl)cn3c2NCc2ccccc2)cc1,inactive
14,O=C(c1cc(C(=O)N2CCN(c3ccc(F)cc3)CC2)cc([N+](=O)[O-])c1)N1CCN(c2ccc(F)cc2)CC1,11.2 µM (active)
15,C=CCn1c(SCc2nnc(-c3ccccc3)o2)nnc1C(O)c1ccccc1 (stereo not drawn),inactive
16,Cc1ccc(Cl)c(OCC(=O)N(C)CC(=O)Nc2ccc(N3CCOCC3)cc2)c1,inactive
17,COc1ccccc1CNC(=O)COn1nnc2ccc(S(=O)(=O)N3CCOCC3)cc21,inactive
18,O=C(NCC1CCCO1)c1cc(-c2ccccc2)nc2ccccc12 (stereo not drawn),inactive
19,CCOc1ccc(NC(=O)CSc2nc3ccccc3c(=O)n2Cc2cccs2)cc1,inactive
20,CCCCC(CC)CNCc1cccn1CCN1CCOCC1 (stereo not drawn),inactive
21,CCOc1ccc(N(CC(=O)Nc2cccc(OC)c2)S(C)(=O)=O)cc1,inactive
22,O=C(NC1CCCCCC1)C1CCN(C(=O)c2ccc(Cl)cc2)CC1,inactive
23,COc1ccc(NC(=O)Cn2nnc(C(=O)NCCc3ccc(OC)c(OC)c3)c2N)cc1,inactive
24,CS(=O)(=O)N1CCN(C(=O)c2cc3ccccc3oc2=O)CC1,inactive
25,CCCc1nc2c([nH]1)C(c1cccnc1)C(C#N)=C(N)O2 (stereo not drawn),inactive

row,SMILES,Potency
1,CCC1(CC)NC(=O)N(CC(=O)OCC(=O)c2cc(C)c(C)cc2C)C1=O,inactive
2,CCOc1ccc(S(=O)(=O)Nc2cccc(C(=O)NCC3(N4CCCCC4)CCCCC3)c2)cc1,inactive
3,O=S(=O)(c1ccc(NC(=S)NN=C(C2CC2)C2CC2)cc1)N1CCOCC1,inactive
4,COc1ccc(CNC(=O)COC(=O)c2sccc2C)cc1OC,inactive
5,COC(=O)c1ccc(CNC(=O)c2ccc(S(=O)(=O)N3CCCCCC3)cc2)cc1,inactive
6,COc1ccc(CC(=O)Nc2nc(-c3ccc(F)c(F)c3)cs2)cc1OC,inactive
7,COC(=O)CNC(=O)c1cc(-c2ccncc2)nc2ccccc12,inactive
8,O=C(NCc1ccccc1CN1CCCC1)c1cccc(S(=O)(=O)Nc2ccc(F)cc2)c1,inactive
9,Cc1ccc(Nc2nc(N)nc(CN3CCN(Cc4ccccc4)CC3)n2)cc1Cl,inactive
10,CN(C(=O)COc1ccccc1)c1nnc(-c2ccncc2)s1,inactive
11,CC(/C=C/c1ccccc1)=N\NC(=O)C1CC1(C)c1ccccc1 (stereo not drawn),23.1 µM (active)
12,CCOC(=O)C1CCN(c2ncnc3c2c(-c2ccccc2)cn3-c2ccc(C)cc2)CC1,14.6 µM (active)
13,Cc1nn(Cc2ccccc2)c(C)c1CNC(=O)c1ccc(F)c(S(=O)(=O)N2CCOCC2)c1,inactive
14,CCCNC(=O)Nc1ccccc1C(=O)Nc1ccc(OC)cc1,inactive
15,CCCc1cc(=O)[nH]c(SCC(=O)Nc2sc3c(c2C#N)CCCC3)n1,inactive
16,COC(=O)C(C)Oc1ccc2c(c1)O/C(=C\c1cccc(Br)c1)C2=O (stereo not drawn),inactive
17,COc1ccc(COC(=O)NC(C(=O)O)c2ccccc2)cc1 (stereo not drawn),inactive
18,COc1ccc(CCNC(=O)COC(=O)c2cnc(Cl)c(Cl)c2)cc1,inactive
19,COc1ccc(-c2noc(CCCC(=O)NC3CCCC3)n2)cc1OC,inactive
20,C[C@H](CO)N1C[C@H](C)[C@@H](CN(C)Cc2ccc(-c3ccccc3)cc2)Oc2ccc(NC(=O)Cn3cnnn3)cc2C1=O,inactive
21,CC(C)c1ccc(S(=O)(=O)N2CCN(C(C)C(=O)NC3CCCC3)CC2)cc1 (stereo not drawn),inactive
22,O=C(Nc1ccc(S(=O)(=O)N2CCCCC2)cc1)c1cnccn1,inactive
23,CS(=O)(=O)c1ccc2nc(NC(=O)c3ccc(N4CCCC4=O)cc3)sc2c1,inactive
